Our source for the cross-linked residues values is paper PMC13423814.

Sequence of EIF4A3, P38919 (P38919 whole entry): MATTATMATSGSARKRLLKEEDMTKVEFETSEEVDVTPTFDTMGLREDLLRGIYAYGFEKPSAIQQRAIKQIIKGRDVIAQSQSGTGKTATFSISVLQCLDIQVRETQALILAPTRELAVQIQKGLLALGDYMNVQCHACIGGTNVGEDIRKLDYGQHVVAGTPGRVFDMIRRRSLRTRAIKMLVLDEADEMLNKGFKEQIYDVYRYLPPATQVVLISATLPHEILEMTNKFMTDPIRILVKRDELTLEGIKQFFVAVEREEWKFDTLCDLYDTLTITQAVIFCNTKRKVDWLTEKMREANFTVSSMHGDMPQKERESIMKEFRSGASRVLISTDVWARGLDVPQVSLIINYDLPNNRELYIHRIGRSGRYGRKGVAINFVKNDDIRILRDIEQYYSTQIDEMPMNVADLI
Sequence of DDX39B, Q13838 (Q13838 whole entry): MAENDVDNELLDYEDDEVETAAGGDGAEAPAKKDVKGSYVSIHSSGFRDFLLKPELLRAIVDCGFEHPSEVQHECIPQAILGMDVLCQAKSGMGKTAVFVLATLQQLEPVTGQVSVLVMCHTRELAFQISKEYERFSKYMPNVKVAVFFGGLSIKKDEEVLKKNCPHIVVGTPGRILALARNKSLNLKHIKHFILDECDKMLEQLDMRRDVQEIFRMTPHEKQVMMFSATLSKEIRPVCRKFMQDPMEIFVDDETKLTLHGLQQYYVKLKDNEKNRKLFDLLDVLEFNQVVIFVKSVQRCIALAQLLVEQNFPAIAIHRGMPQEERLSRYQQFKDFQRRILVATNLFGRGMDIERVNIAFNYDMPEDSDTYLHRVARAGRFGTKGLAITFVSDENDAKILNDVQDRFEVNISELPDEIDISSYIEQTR
Sequence of DDX39A, O00148 (O00148 whole entry): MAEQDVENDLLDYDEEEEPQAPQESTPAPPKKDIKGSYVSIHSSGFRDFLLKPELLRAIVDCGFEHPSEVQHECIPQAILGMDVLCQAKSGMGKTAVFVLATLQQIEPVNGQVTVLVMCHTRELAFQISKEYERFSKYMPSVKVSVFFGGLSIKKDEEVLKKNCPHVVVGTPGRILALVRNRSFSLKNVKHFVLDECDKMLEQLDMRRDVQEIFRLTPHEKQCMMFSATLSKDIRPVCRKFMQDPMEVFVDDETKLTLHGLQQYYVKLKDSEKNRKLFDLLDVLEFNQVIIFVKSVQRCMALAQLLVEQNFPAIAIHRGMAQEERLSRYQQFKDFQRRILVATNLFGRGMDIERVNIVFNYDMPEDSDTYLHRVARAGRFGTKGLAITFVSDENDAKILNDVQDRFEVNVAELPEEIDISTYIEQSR

The target of the test is CHTOP (UniProt Q9Y3Y2). As to conditions: DSSO, in cells.
Sequence of CHTOP (Q9Y3Y2 whole entry): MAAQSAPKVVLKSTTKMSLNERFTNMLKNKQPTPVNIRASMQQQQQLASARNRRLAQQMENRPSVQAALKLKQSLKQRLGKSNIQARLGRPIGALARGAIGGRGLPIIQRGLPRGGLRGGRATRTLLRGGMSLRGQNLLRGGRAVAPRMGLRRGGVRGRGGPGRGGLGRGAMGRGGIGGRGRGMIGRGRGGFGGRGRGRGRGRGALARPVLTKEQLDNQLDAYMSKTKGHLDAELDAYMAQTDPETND
On to EIF4A3, P38919, for which the cross-linked residues result is recorded as “K152 - K81”.
The entry for DDX39B, Q13838 is “K188 - K226”; for DDX39A, O00148 it is “K187 - S225”.
